From PubChem
L major viab: inhibitors of Leishmania major promastigote growth; Leishmania major promastigotes, resazurin fluorescence viability; AID 1063; inhibition, % at 10 µM; hit rate 9% among 200,000; in the data active = inhibition above about 50%;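 note: promastigotes grown with compound for 44 hours at 28 °C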
WT yeast gro inh: growth inhibition of WT yeast, mitochondrial fusion screen; mitochondrial fusion phenotypic screen, WT strain; inhibition, % at 10 µM; hit rate 2.1% among 190,000; AID 1362; in the data active = inhibition above about 58%; tested in S. cerevisiae
Calpain2 inh: blocks pig calpain II enzyme activity; purified calpain II, fluorogenic peptide substrate, 30 min; inhibition, % at 16 µM; hit rate 0.37% among 220,000;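 active = inhibition above about 50%, limit read from the data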
ROMK primary: modulates human ROMK potassium channel activity; B-score at 10 µM; P48048; Tet-inducible ROMK, thallium flux fluorescence; actives lie on both sides; hit rate 2% among 130,000;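 active = signal ratio slope over the read window, or its plate-corrected B-score, at least 3 SD from the plate mean, either direction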;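 note: B-score of the F/F0 ratio slope over 7 to 12 s after thallium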
Target sequence (P48048 whole entry, looked up): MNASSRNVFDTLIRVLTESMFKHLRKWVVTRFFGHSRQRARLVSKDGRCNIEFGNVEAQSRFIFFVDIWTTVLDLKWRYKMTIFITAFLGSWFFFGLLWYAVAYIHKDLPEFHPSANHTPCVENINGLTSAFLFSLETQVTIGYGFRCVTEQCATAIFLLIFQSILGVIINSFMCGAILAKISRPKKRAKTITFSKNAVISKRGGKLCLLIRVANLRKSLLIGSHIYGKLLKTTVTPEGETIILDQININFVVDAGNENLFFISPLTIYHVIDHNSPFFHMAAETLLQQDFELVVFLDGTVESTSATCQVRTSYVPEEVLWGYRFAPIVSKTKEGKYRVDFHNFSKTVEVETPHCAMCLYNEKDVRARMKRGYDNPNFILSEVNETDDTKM
KCC2 mod: KCC2 (human) Cl- transport modulation; hit rate 2.2% among 190,000; B-score of Tl+ flux slope (higher = more flux/activation; lower = inhibition) at 10 µM; KCC2 cells, thallium flux FluoZin-2 fluorescence; AID 1456;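 active = thallium flux slope and its plate-corrected score both differing from the plate sample mean at a set confidence after two filtering rounds, in either direction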;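 note: slope of fluorescence scaled to starting intensity during 10 to 20 s after thallium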
KCC2 sec1: KCC2 (human) modulation, secondary assay | normalised thallium flux (F/F0 slope) at 10 µM | hit rate 15% among 3,700 | shares compounds with KCC2 mod | HEK293-KCC2, thallium flux, FluoZin2 fluorescence; active compounds read high;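 active = thallium flux slope above the same plate's solvent-only control mean plus 3 SD; inconclusive = the two replicate wells disagree; inactive = no significant difference from solvent-only control wells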
KCC2 bumet counter: thallium flux despite bumetanide block in KCC2 cells, secondary assay 3; shares compounds with KCC2 mod; HEK293-KCC2 + bumetanide/ouabain, thallium flux FluoZin2; active compounds read high; normalized thallium flux at 10 µM; hit rate 49% among 3,700; AID 1714;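 active = thallium entry rate above the same plate's blocked-transporter control wells by more than 3 SD; inconclusive = the two repeat wells disagree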;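 note: raw slope of fluorescence over initial fluorescence between 10 and 20 s after thallium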
KCC2 secondary2: KCC2 (human) modulation, second secondary assay; shares compounds with KCC2 mod; HEK293-KCC2, thallium flux FluoZin2 fluorescence; actives lie on both sides; F/F0 rise rate, 10–20 s post-thallium; normalized thallium flux at 10 µM; hit rate 23% among 3,700;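 active = thallium flux slope more than 3 SD above or below the plate's solvent-only control mean, mostly below; inconclusive = the two repeat wells disagreed; inactive = no significant shift from solvent-only controls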
HEK counter1: parental HEK flux effect, counter-screen | shares compounds with KCC2 mod | HEK293 parental cells, thallium flux FluoZin2, ouabain; baseline-ratio fluorescence slope, 10–20 s after thallium | hit rate 46% among 3,700 | thallium flux rate (normalised fluorescence) at 10 µM;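 active = thallium flux rate significantly above the same plate's solvent-only control wells, beyond their mean plus 3 SD; inconclusive = the two replicate wells gave conflicting results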
KCC2 retest ouab: KCC2 (human) modulation, ouabain retest; shares compounds with KCC2 mod; HEK293-KCC2, thallium flux FluoZin2 fluorescence; bidirectional: low = inhibitor, high = activator; raw Tl+ flux slope (below DMSO = inhibition, above = activation) at 10 µM; hit rate 48% among 3,700; AID 1717;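 active = thallium flux slope beyond 3 SD from same-plate DMSO control mean in most replicates, usually higher, sometimes lower; inconclusive = repeat tests gave conflicting results; inactive = no significant difference from controls in most replicates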;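 note: slope of initial-normalized fluorescence between seconds 10 and 20 after thallium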
HEK293 Tl flux2: parental HEK flux effect, counter-screen 2. shares compounds with KCC2 mod. thallium flux slope at 10 µM. HEK293 parental, thallium flux FluoZin-2 fluorescence slope. hit rate 33% among 3,700;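 active = thallium flux slope above the same plate's solvent-control mean plus 3 SD in both duplicate wells; inconclusive = duplicate wells that disagreed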;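 note: run without ouabain in cells lacking the KCC2 cotransporter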
Each line names hits and unclear results; the compound was inactive in the other large screens (follow-up assays come after a bar, where shown). Rows were chosen to be rich in hits. Some 12% of all compounds tested hit in one or more screens of this group.

Cc1cc(F)ccc1S(=O)(=O)Nc1ccccc1C(=O)NCc1cccnc1	none
Cc1ccccc1-c1nc(CS(=O)(=O)CC(=O)Nc2cc(F)ccc2F)c(C)o1	none (no result: ROMK primary)
COc1ccc(NC(=O)CN(c2ccccc2)S(=O)(=O)c2ccccc2)c(OC)c1	none (no result: L major viab, WT yeast gro inh, ROMK primary)
C=CCn1c(O)c(N=NC(=S)Nc2ccccc2F)c2cc(S(=O)(=O)N3CCOCC3)ccc21	KCC2 mod 63.9 | KCC2 sec1 0.0182 | KCC2 bumet counter 0.0497 | KCC2 secondary2 inactive | HEK counter1 0.0558 | KCC2 retest ouab 0.0494 | HEK293 Tl flux2 0.0196
CS(=O)(=O)N(CC(=O)N1CCCC1)c1ccc2c(c1)OCCO2	none (no result: KCC2 mod) | KCC2 sec1 inactive | KCC2 bumet counter inactive | KCC2 secondary2 inactive | HEK counter1 inactive | KCC2 retest ouab inactive | HEK293 Tl flux2 inactive
COc1ccc(/C=C(\C#N)C(=O)Nc2ccc3[nH]c(=O)[nH]c3c2)cc1	none (no result: L major viab, WT yeast gro inh, ROMK primary)
CC1CCN(CC(=O)N2CCCc3c2c(=O)oc2ccc(OCc4ccccc4)cc32)CC1	none (no result: KCC2 mod)
Cn1cc(NC(=O)Nc2ccc(C(F)(F)F)cc2)c(C(F)(F)F)n1	none (no result: L major viab, WT yeast gro inh, ROMK primary)
Cc1ccc(C2(c3ccc(C)cc3)CC2C(=O)NCc2cccnc2)cc1 (centres undefined)	none
COc1cc(OC)cc(C(=O)NC(=S)NNC(=O)[C@H]2C[C@@H]2c2ccccc2)c1	KCC2 mod 59 (no result: L major viab, WT yeast gro inh, ROMK primary) | KCC2 sec1 0.023 | KCC2 bumet counter 0.078 | KCC2 secondary2 0.043 | HEK counter1 0.033 | KCC2 retest ouab 0.059 | HEK293 Tl flux2 0.016
CC(NC(=O)CCc1nnc(-c2ccc(-c3ccccc3)cc2)o1)c1nccs1 (centres undefined)	KCC2 mod -4.11 | KCC2 sec1 inactive | KCC2 bumet counter inactive | KCC2 secondary2 0.0241 | HEK counter1 inactive | KCC2 retest ouab inactive | HEK293 Tl flux2 inactive
Cc1ccc(C(=O)CSc2nnc3c4ccccc4nc(C(C)(C)C)n23)cc1	KCC2 mod 16.4 | KCC2 sec1 0.0136 | KCC2 bumet counter 0.0427 | KCC2 secondary2 inactive | HEK counter1 0.0191 | KCC2 retest ouab 0.0319 | HEK293 Tl flux2 0.0122
COc1cc(C(=O)NC2CCCNC2)cc(OC)c1OC (centres undefined)	none (no result: L major viab, ROMK primary)
S=C(N/N=C/c1cccc2ccccc12)Nc1cccc(Cl)c1	KCC2 mod 3.38 (no result: L major viab, WT yeast gro inh) | KCC2 sec1 inactive | KCC2 bumet counter inactive | KCC2 secondary2 inactive | HEK counter1 0.0116 | KCC2 retest ouab 0.0294 | HEK293 Tl flux2 inactive
O=C(CN1CCN(c2ccccn2)CC1)Nc1ccc2ccccc2c1	none (no result: KCC2 mod) | KCC2 sec1 inactive | KCC2 bumet counter inactive | KCC2 secondary2 inactive | HEK counter1 inactive | KCC2 retest ouab inactive | HEK293 Tl flux2 inactive
O=C(Nc1ccc(S(=O)(=O)NCc2ccccc2)cc1)c1ccccc1[N+](=O)[O-]	KCC2 mod -6.6 (no result: ROMK primary) | KCC2 sec1 inactive | KCC2 bumet counter inactive | KCC2 secondary2 0.025 | HEK counter1 inactive | KCC2 retest ouab inconclusive | HEK293 Tl flux2 inactive
CCOC(=O)C1CCCN(C(=O)c2ccc3c(c2)N(Cc2ccccc2)C(=O)c2ccccc2S3=O)C1 (centres undefined)	none
CC(=O)N1CCN(c2ccc(NC(=O)c3ccc(Br)o3)cc2Cl)CC1	none
CNc1nc(C)nc(-n2nc(C)cc2C)n1	none (no result: ROMK primary)
O=C(NC(=S)NNC(=O)[C@H]1C[C@@H]1c1ccccc1)c1ccc(F)cc1	KCC2 mod 20 (no result: L major viab, WT yeast gro inh, ROMK primary) | KCC2 sec1 inactive | KCC2 bumet counter 0.02 | KCC2 secondary2 inactive | HEK counter1 0.02 | KCC2 retest ouab 0.03 | HEK293 Tl flux2 0.021
Cc1ccc2c(c1)N(CCC(=O)NCCCOC(C)C)C(=O)C(C)O2 (centres undefined)	none
Cc1ccc(S(=O)(=O)NNC(=O)c2sccc2-n2cccc2)cc1	none (no result: ROMK primary, KCC2 mod)
C[C@@H]1CC[C@H]2C(=O)N3[C@@H](CC[C@@H](C)[C@@H]3c3ccc(Br)cc3)C(=O)N2[C@H]1c1ccc(Br)cc1	KCC2 mod 5.3 | KCC2 sec1 inactive | KCC2 bumet counter inactive | KCC2 secondary2 inactive | HEK counter1 inactive | KCC2 retest ouab inactive | HEK293 Tl flux2 inactive
Cc1nn(C(=O)c2c(-c3ccccc3)noc2C)c(C)c1N=Nc1cc(C(F)(F)F)cc(C(F)(F)F)c1	none (no result: L major viab, WT yeast gro inh, ROMK primary)
Cc1nn(-c2ccccc2)c(C)c1/C=N/n1c(-c2ccccc2Br)n[nH]c1=S	KCC2 mod 10 (no result: L major viab, WT yeast gro inh, ROMK primary) | KCC2 sec1 inactive | KCC2 bumet counter 0.042 | KCC2 secondary2 inactive | HEK counter1 0.011 | KCC2 retest ouab inconclusive | HEK293 Tl flux2 inconclusive
COC(=O)C1=NN(C(=O)c2ccc(Br)cc2)C(O)(C(C)(C)C)C1 (centres undefined)	KCC2 mod 66 | KCC2 sec1 0.049 | KCC2 bumet counter 0.14 | KCC2 secondary2 0.046 | HEK counter1 inconclusive | KCC2 retest ouab 0.1 | HEK293 Tl flux2 0.021
O=C(C1CCCN(S(=O)(=O)c2cccc3nsnc23)C1)N1CCc2ccccc2C1 (centres undefined)	KCC2 mod -3.16 | KCC2 sec1 inactive | KCC2 bumet counter inactive | KCC2 secondary2 inactive | HEK counter1 inactive | KCC2 retest ouab inactive | HEK293 Tl flux2 inactive
O=C(NNC(=O)c1cc2ccccc2o1)c1ccc(Cl)cc1	KCC2 mod 8.7 (no result: L major viab, WT yeast gro inh, ROMK primary) | KCC2 sec1 inactive | KCC2 bumet counter 0.024 | KCC2 secondary2 inactive | HEK counter1 0.011 | KCC2 retest ouab inconclusive | HEK293 Tl flux2 0.012
Cc1ccc(-n2c(-c3cccc(C)c3)n[nH]c2=S)cc1	KCC2 mod 5.85 (no result: ROMK primary) | KCC2 sec1 inactive | KCC2 bumet counter 0.0203 | KCC2 secondary2 inactive | HEK counter1 0.0142 | KCC2 retest ouab 0.021 | HEK293 Tl flux2 0.0166
CC(C)(C)NCCOCCOc1ccccc1-c1ccccc1	none (no result: ROMK primary)
O=C(CCc1nnc(-c2ccc(-c3ccccc3)cc2)o1)NCCc1ccccn1	KCC2 mod -3.22 | KCC2 sec1 inactive | KCC2 bumet counter inactive | KCC2 secondary2 inactive | HEK counter1 inactive | KCC2 retest ouab inconclusive | HEK293 Tl flux2 inconclusive
O=[N+]([O-])c1cc(Br)c(O)c(/C=N/Nc2nnnn2-c2cccc3ccccc23)c1	KCC2 mod -3.2 | KCC2 sec1 inactive | KCC2 bumet counter inactive | KCC2 secondary2 inconclusive | HEK counter1 inconclusive | KCC2 retest ouab inconclusive | HEK293 Tl flux2 inactive
COc1ccc(S(=O)(=O)NCCSCc2ccco2)cc1Cl	KCC2 mod 6.41 | KCC2 sec1 inactive | KCC2 bumet counter inactive | KCC2 secondary2 inactive | HEK counter1 inactive | KCC2 retest ouab inactive | HEK293 Tl flux2 inactive
Cn1c(=O)c2c(ncn2CC(=O)N2CCN(C(=O)c3ccco3)CC2)n(C)c1=O	none
